Bioassay records from PubChem BioAssay.
Casp7 inh = qHTS Assay for Allosteric/Competitive Inhibitors of Caspase-7; P55210; recombinant caspase-7, Ac-DEVD-AFC fluorescence rate; Potency, µM (titrated, usually from 57.5 µM), inactives show top-dose activity change, negative = inhibition, hits mostly inhibitors; 0.02% of 75,000 active; AID 889, 2007; active = well fitted inhibition curve with a large enough effect in the main read-out, with a control signal flat, not every such curve was filed as active; inconclusive = small, poorly fitted or top-dose-only effect, or a change in a side signal; note: % of control where 0% means no effect
Casp1 inh = qHTS Assay for Allosteric/Competitive Inhibitors of Caspase-1; P29466; Caspase-1 enzyme, Ac-WEHD-AFC fluorogenic rate; Potency, µM (top dose mostly 57.5 µM), inactives show top-dose activity change, negative = inhibition, usual class: inhibitors; 0.03% of 75,000 active;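 note: plate controls were vehicle for no effect and no substrate for full effect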
GBA activity = Glucocerebrosidase | Lysosomal acid glucosylceramidase (Homo sapiens), P04062 | purified enzyme, resorufin glucoside fluorescence (screen aimed at inhibitors), 20 min | Potency, µM | 1.1% of 48,000 active; in the data active = potency below about 15 µM; inconclusive = mostly about 16 µM to 33 µM;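 note: the screen sought inhibitors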
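Wild-type enzyme at 0.2 nM final in 50mM citric acid/KH2PO4, 10mM sodium taurocholate, 0.01% tween-20, pH 5.9, with resorufin beta-D-glucopyranoside at 30 uM final. Compounds titrated, 20 min at RT, red fluorescence read; AC50 from titration.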
Bst PK mod = Pyruvate Kinase | Potency, µM | 1.2% of 51,000 active | purified pyruvate kinase, luminescence ATP production; ribose 5-phosphate activator present at AC10 | AID 361, 2006; in the data active = potency below about 11 µM; inconclusive = mostly about 12 µM to 25 µM;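 the screen sought inhibitors and activators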;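 note: scaled between full activation by ribose 5 phosphate and full inhibition by luteolin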
Luciferase inh = qHTS Assay for Inhibitors of Firefly Luciferase; Luciferin 4-monooxygenase (Photinus pyralis), P08659; purified firefly luciferase, luminescence, 8 min; Potency, µM (doses to about 57.1 µM), for inactives: top-dose activity change, negative = inhibition, usual class: inhibitors; 2.2% of 72,000 active; note: % is set by controls: 0 for no effect and ±100 for the full control effect; nearly all actives have a fitted effect of over 40% in size
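Inhibition of light generation by firefly luciferase from ATP and luciferin was profiled with concentration-response curves per sample, ATP held at 10 uM within the enzyme's linear range. Plates were read by luminescence after an 8-minute ambient incubation.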
Active calls of the source: *; [ ] = dose if it differs, or a comment. This is a sample that favours compounds with a hit; in the whole collection about 3.1% have one here. Unless noted, calls come from the whole dose curve; as a rule, active = well fitted inhibition curve with a large enough effect; inconclusive = small, poorly fitted or top-dose-only effect; inactive = flat fitted curve, though single readings scatter. Potency is the fitted concentration of half-maximal effect.

For COc1ccc(NC(=O)c2cc(CC(C)C)on2)cc1OC the results were Casp7 inh 0%, Casp1 inh 1% and Luciferase inh -20%.
Oc1ccc([C@@H]2CNCc3sccc32)cc1O was read as Casp7 inh 0%, Casp1 inh -1% and Luciferase inh -16%.
For Cn1c(C(=O)NCc2ccco2)cc2c(=O)[nH]c3ccccc3c21 the results were Casp7 inh -1%, Casp1 inh -2%, GBA activity >77, Bst PK mod 4.4* and Luciferase inh 0%.
O=c1c(-c2ccc(F)cc2)nc2cnc(N3CCNCC3)nc2n1Cc1ccc(F)cc1 was read as Casp7 inh inconclusive and Luciferase inh 1%[11.4 µM].
`Cc1ccc(N2C(=O)c3ccccc3C2O)nc1` (centres undefined) gave Casp7 inh -2%, Casp1 inh -2% and Luciferase inh 6.3µM*.
`Clc1cccc(-c2nnc(-c3ccccc3)o2)c1` gave Casp7 inh -2%, Casp1 inh 1% and Luciferase inh 5µM*.
CCOc1ccc(CSC2=NCCN2)cc1Cl was read as Casp7 inh -2%, Casp1 inh -1%, GBA activity 8.4*, Bst PK mod >57 and Luciferase inh 0%.
For CN(C)Cc1ccc(-c2cc3onc(-c4ccccc4)c3c(=O)n2C)cc1 the results were Casp7 inh -2%[11.5 µM], Casp1 inh -1%[11.5 µM] and Luciferase inh 4µM*.
N=c1ccn2c(n1)O[C@@H]1[C@@H](O)[C@H](CO)O[C@H]12 was read as Casp7 inh 2%, Casp1 inh 1% and Luciferase inh 0%.
Cc1ccc(N2C(=O)c3n[nH]c(C)c3C2c2ccco2)cc1 (centres undefined) was read as Casp7 inh 0%, Casp1 inh 0%, GBA activity >77 and Luciferase inh 16µM*.
For O=C(Nc1ccc(NC(=O)C23CC4CC(CC(C4)C2)C3)cn1)c1ccco1 the results were Casp7 inh 0%, Casp1 inh 1%, GBA activity >77, Bst PK mod >57 and Luciferase inh -21%.
For O=C(O)c1nnsc1-c1ccc(-c2snnc2C(=O)O)cc1 the results were Casp7 inh -2%[11.5 µM], Casp1 inh -2%[11.5 µM] and Luciferase inh 3%[11.4 µM].
`O=C(Nc1ccc2nc3n(c(=O)c2c1)CCCCC3)c1ccccn1` gave Casp7 inh -2%, Casp1 inh -1% and Luciferase inh 13µM*.
Screening Oc1[nH]c2ccccc2c1C=Nc1ccc2c(c1)OCCO2 returned Casp7 inh -9%, Casp1 inh -9%, GBA activity inconclusive, Bst PK mod 3.2* and Luciferase inh 4µM*.
`Cc1cccc2nc(CSCc3ccco3)cn12` gave Casp7 inh -2%, Casp1 inh -8%, GBA activity >77 and Luciferase inh 25µM*.
Screening COc1ccc(-c2cc3ccccc3n2CC(O)Cn2nc(C)cc2C)cc1 (centres undefined) returned Casp7 inh -6%, Casp1 inh -8%, GBA activity >77, Bst PK mod >57 and Luciferase inh 1%.
`c1cn2c(NC3CCCC3)c(-c3ccc(N4CCOCC4)cc3)nc2cn1` gave Casp7 inh inconclusive and Luciferase inh 2.5µM*.
`CS(=O)(=O)c1ccc(/C=N\NC(N)=S)cc1` gave Casp7 inh -3%[11.5 µM], Casp1 inh -1%[11.5 µM] and Luciferase inh 0%[11.4 µM].
Screening COc1ccccc1Nc1nc(N)nc(CN2CCN(c3ccccc3)CC2)n1 returned Casp7 inh -1%, Casp1 inh -1%, GBA activity 6.8*, Bst PK mod >57 and Luciferase inh 3%.
O=C(O)C1(C(=O)O)CCN(S(=O)(=O)c2ccccc2)CC1 was read as Casp7 inh 2%[11.5 µM], Casp1 inh 2%[11.5 µM] and Luciferase inh 3%[11.4 µM].
Screening CCOc1ncccc1C(=O)OCC(=O)c1cc(C)n(Cc2ccco2)c1C returned Casp7 inh -5%, Casp1 inh -3%, GBA activity >77, Bst PK mod inconclusive and Luciferase inh 13µM*.
Screening CN(C)CCNC(=O)c1ccc(Cc2nc3ccccc3[nH]2)cc1 returned Casp7 inh -3% and Casp1 inh -4%.
Screening CCOC(=O)C1CCN(c2nc(-c3ccccc3)nc3c2oc2ccccc23)CC1 returned Casp7 inh -2%, Casp1 inh -2%, GBA activity 7.4*, Bst PK mod inactive and Luciferase inh 1%.
Screening Cc1cc(C(=O)COC(=O)CCC(=O)c2ccc3c(c2)OCCO3)c(C)n1Cc1ccco1 returned Casp7 inh -6%, Casp1 inh -3%, GBA activity >77, Bst PK mod >57 and Luciferase inh -6%.
CC(C)(C)c1ccc(C(=O)Nc2nonc2-c2nc3ccccc3[nH]2)cc1 was read as Casp7 inh 0%, Casp1 inh 0%, GBA activity 2.4*, Bst PK mod >57 and Luciferase inh -1%.
Nc1nc(Nc2ccccc2)nc2c1ncn2[C@@H]1O[C@@H](CO)[C@H](O)[C@@H]1O was read as Casp7 inh 2%, Casp1 inh 2% and Luciferase inh -5%.
For CC(C)Cc1cc(C(=O)Nc2ccc3c(c2)OCO3)no1 the results were Casp7 inh 0%, Casp1 inh -4% and Luciferase inh 7.9µM*.
N=C(N)S[C@H]1c2ccccc2-c2cc([N+](=O)[O-])ccc21 was read as Casp7 inh -2%[11.5 µM], Casp1 inh 3%[11.5 µM] and Luciferase inh 0%[11.4 µM].
For Cc1cccc(N2CSC3=C(C#N)C(c4ccc(C)o4)CC(=O)N3C2)c1 (centres undefined) the results were Casp7 inh inconclusive, Casp1 inh inconclusive, GBA activity 15*, Bst PK mod >57 and Luciferase inh -20%.
CCN(CC)S(=O)(=O)c1ccc(Nc2nc3ccccc3n3nnnc23)cc1 was read as Casp7 inh -6%, Casp1 inh -7%, GBA activity >77, Bst PK mod >57 and Luciferase inh -5%.
Screening COC(=O)[C@H](N)Cc1ccc(Cl)cc1 returned Casp7 inh 0%, Casp1 inh 1% and Luciferase inh 6%.
CCOC(=O)c1cnc(SCC(=O)N2CCN(c3ccccc3)CC2)nc1N was read as Casp7 inh 1%, Casp1 inh 0%, GBA activity >77, Bst PK mod >57 and Luciferase inh 0%.
For C=C(C)C(=O)OCC(C)O (centres undefined) the results were Casp7 inh 1% and Casp1 inh -3%.
For Cc1ccnc(NC(=O)C2CCN(S(=O)(=O)c3cccc4nsnc34)CC2)c1 the results were Casp7 inh 1%, Casp1 inh -3%, GBA activity >77, Bst PK mod inactive and Luciferase inh 3%.
For CN(CC(=O)O)CC(=O)O the results were Casp7 inh 2%[11.5 µM], Casp1 inh -2%[11.5 µM] and Luciferase inh 1%[11.4 µM].
